92 compounds from PubChem BioAssay AID485317 (Broad Institute, 2010) can be followed below.

Out of some 290,000 compounds screened, about 11,000 (3.8%) were called active. The sample holds actives, similar compounds and a random draw of the others, so the mix is not that of the screen. A number with no mark means an inactive call.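 The calls were made as follows: active = mean replicate inhibition above about 79%, with every replicate also reaching it (limit read from the data); inconclusive = only one of the two criteria met; inactive = mean below limit and not every replicate reaching it.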

What is called inhibition is the drop in the measured response relative to a control, in per cent.

This assay deals with FAD-linked sulfhydryl oxidase ALR (Homo sapiens) (UniProt P55789). Kind of assay: inhibitors of human ALR sulfhydryl oxidase, primary screen, biochemical, H2O2 detection, HRP-luminol luminescence, single point (AID 485317). As to conditions: purified ALR, DTT oxidation, hits give high values, concentration not given here.
Sequence of FAD-linked sulfhydryl oxidase ALR (Homo sapiens) (P55789 whole entry, looked up): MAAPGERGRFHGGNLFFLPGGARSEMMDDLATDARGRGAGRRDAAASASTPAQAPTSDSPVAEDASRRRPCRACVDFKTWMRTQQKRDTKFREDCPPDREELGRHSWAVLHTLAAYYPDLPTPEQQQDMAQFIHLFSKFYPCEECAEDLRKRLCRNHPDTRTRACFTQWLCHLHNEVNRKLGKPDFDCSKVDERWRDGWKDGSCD
For the compound `FC(F)(F)c1nnc2sc(-c3ccco3)nn12`, the inhibition is -7.15%.
The result for `CN(C)C(=O)c1ccc(NC(=O)COC(=O)c2cc3c(s2)CCCCC3)cc1` reads -2.4%; that for `CCCC(=O)Nc1ncnc2c1ncn2[C@@H]1O[C@@H]2OP(=O)(O)OC[C@H]2[C@H]1OC(=O)CCC`, -3.4%; that for `COc1ccc(C(=O)/C=C/c2ccc(-c3ccccc3)cc2)cc1CSCC(=O)O`, 99.2% (active).
The result for `COc1cc(/C=C/C(=O)Nc2ccc(OC)c(S(=O)(=O)N3CCOCC3)c2)ccc1OCC#N` reads -4.4%; that for `CC(OC(=O)CN1C(=O)c2ccccc2C1=O)C(=O)c1ccccc1` (configuration not stated), 4.65%.
The result for `COc1ccc(C2(c3ccc(OC)cc3)NC(=O)N(CC(=O)Nc3cc(C)on3)C2=O)cc1` reads -0.145%; that for `CCOc1ccc(C(=O)NCC(=O)N2CCN(c3ccc(C(F)(F)F)cn3)CC2)cc1`, 1.77%; that for `O=C(Nc1c2c(nc3ccccc13)CCCC2)c1ccccc1Br`, -5.44%.
As for `CCCc1cc(-c2n[nH]c(=S)n2Cc2ccccc2)cs1`, the inhibition was 49.7%.
The result for `CC1=CC(C)(C)Nc2ccc(OC(=O)C(Cc3ccccc3)N3C(=O)C4CCCCC4C3=O)cc21` (configuration not stated) reads -22.1%; that for `Cn1c(SCC(=O)Nc2ccc(N3CCOCC3)cc2)nnc1C(F)(F)F`, 93.8% (active).
On to `CCOc1ncccc1C(=O)OCC(=O)c1c[nH]c2ccccc12`, for which the inhibition is 16.6%.
`S=c1[nH]nc(/C=C/c2ccccc2)o1`: the inhibition was 83.4% (active).
The result for `CC1CCCCC12NC(=O)N(CC(=O)OCc1c(F)cccc1Cl)C2=O` (configuration not stated) reads 25.1%; that for `CCNC(=S)N(CCc1c(C)[nH]c2ccc(C)cc12)Cc1ccco1`, 69.2%.
With `FC(F)(F)c1nc2ccccc2nc1N/N=C/c1ccc(Cl)cc1` the figure was -14.4%; with `COc1ccccc1OCCCCCCN1CCN(C)CC1`, -12.6%.
In the case of `S=C(NCCc1ccccc1)N1CCCCC1`, the inhibition is -4.5%.
On to `Cc1cccc(NC(=O)C2CCN(S(=O)(=O)c3cccc4cccnc34)CC2)c1`, for which the inhibition is 88.1% (active).
As for `COc1ccc(CCNC(=O)COC(=O)C2CC2C)cc1` (configuration not stated), the inhibition was 5.1%.
The result for `O=C(C[C@H]1C/C=C\C[C@@H](NC(=O)OCC2c3ccccc3-c3ccccc32)C(=O)O[C@@H](c2ccccc2)CNC1=O)N[C@H](CO)Cc1ccccc1` reads 0.728%; that for `Cc1ccc(COC(=O)CN2C(=O)NC3(CCCC3)C2=O)cc1`, -0.909%; that for `COc1ccc(NC(=O)C2CCC(CNc3c(N4CCCCC4)c(=O)c3=O)CC2)c(OC)c1` (configuration not stated), -10.1%.
With `O=C(O)C(c1ccccc1)N1C(=O)/C(=C\c2ccc(-c3cccc(Cl)c3)o2)SC1=S` (configuration not stated) the figure was 98.2% (active).
The result for `CCOC(=O)CCCCCC(=O)Nc1ccc2c(c1)CC(=O)N([C@@H](C)CO)C[C@H](C)[C@@H](CN(C)Cc1ccccc1)O2` reads -2.17%; that for `Cc1ccc(NC(=O)C(c2ccccc2)N2CCN(C(=O)c3ccco3)CC2)cc1` (configuration not stated), -2.06%.
`CCCc1cc(=O)[nH]c(SCC(=O)Nc2ccc(S(=O)(=O)N3CCCC3)cc2)n1`: the inhibition was -1.58%.
For the compound `CN1c2ccc(C=O)c3c(C=O)ccc(c23)N(C)C1(C)C`, the inhibition was 99.2% (active).
Turning to `COc1cc(OC)cc(C(=O)NC(C(=O)N2CCC2)C(C)C)c1` (configuration not stated), the inhibition is 3.67%.
Turning to `Cc1cc2c(cc1C)NC(c1ccccn1)C1=C(CC(C)(C)CC1=O)N2` (configuration not stated), the inhibition was 99.2% (active).
For `O=C(NCCc1ccc(C(F)(F)F)cc1)c1ccc2c(c1)OCO2`, the inhibition was -2.72%.
For `O=C(COc1coc(CN2CCN(c3ccccc3F)CC2)cc1=O)N1CCc2ccccc21`, the inhibition is -0.38%.
On to `CC(C)C(NC(=O)c1c(F)cccc1F)C(=O)NNC(=O)c1ccccc1` (configuration not stated), for which the inhibition was -7.7%.
Take `Cc1nc2ncnn2c(C)c1CCC(=O)N1CCN(C(=O)c2ccco2)CC1`: the inhibition was 0.394%.
With `CC(=O)N/C(=C\c1ccccc1)C(=O)OC(C)C(=O)N(C)c1ccccc1` (configuration not stated) the figure was 0.887%.
In the case of `CC(C)=C1SC(N2CCN(c3cccc(C)c3)CC2)=NC1=O`, the inhibition is 4.81%.
With `CC(C)(C)NS(=O)(=O)NC(=O)C1=C(N2CCCC2)COC1=O` the figure was 2.74%; with `COc1cc(/C=C2\Oc3ccc(C#Cc4ccc(O)cc4)cc3C2=O)cc(OC)c1`, 4.14%; with `Cn1c(SCC(=O)N2CCOCC2)nnc1-c1ccc(NC(=O)c2ccccc2F)cc1`, -5.97%.
With `N=C(N)SCc1cccc2ccccc12` the figure was 99.3% (active); with `NC(=O)c1c(NC(=O)c2ccccc2)sc2c1CCCC2`, -3.69%; with `O=C(Nc1cccc(F)c1)NC1CCCCCCC1`, 43.5%.
Turning to `COc1ccccc1C(=O)NCCC(=O)NC(C)CCc1ccccc1` (configuration not stated), the inhibition is -10.1%.
With `O=C(CCl)NNc1cccc(Cl)n1` the figure was 98.1% (active); with `C=CCn1c(SCC(=O)NCCCO)nc2sc3c(c2c1=O)CCC3`, -4.11%; with `COc1ccc(NS(=O)(=O)c2cc(NC(=O)c3ccc(S(=O)(=O)N(C)C)cc3)ccc2N2CCOCC2)cc1`, 0.706%.
The result for `CC1Cc2ccccc2N1S(=O)(=O)c1cccc(C(=O)OCC(=O)N2CCOCC2)c1` (configuration not stated) reads 2.06%; that for `CC(C)n1ncc2c(C(=O)NCc3ccccc3CN(C)C)cc(C3CC3)nc21`, -20.5%; that for `Cc1ccccc1-n1c(C)cc(/C=C2\NC(=O)NC2=O)c1C`, -11.5%.
For `CCCCN1C(N)=NC[C@@H]1CC1CCCCC1`, the inhibition is 98.3% (active).
The result for `CN(C)CCn1c2c(c(SCC(=O)NCc3ccccc3)nc1=O)CCC2` reads -45.9%; that for `COc1cc(C(=O)NCC(=O)N2CC=C(c3ccccc3)CC2)cc(OC)c1OC`, 3.4%.
The result for `Nc1c(C(=O)Nc2ccc3c(c2)OCCO3)nnn1Cc1ccccc1` reads -23.5%.
The result for `CCOC(=O)[C@H]1[C@H]2COc3ccccc3[C@@H]2N2C(=O)CN(Cc3ccccc3)C(=O)[C@@]12C` reads -1.27%; that for `CC(C)c1ccc(NC(=O)NC2CCCCC2)cc1`, -0.723%; that for `COCCNC(=S)N(CCc1c(C)[nH]c2ccc(C)cc12)Cc1cccnc1`, 90.7% (active).
On to `Cc1onc(-c2ccccc2Cl)c1C(=O)N(Cc1ccc(N(C)C)cc1)C(C)C`, for which the inhibition was 9.74%.
As to `CCOc1ncccc1C(=O)Nc1ccc2c(c1)OCCO2`, the inhibition is 4.02%.
With `CCCCNC(=O)N(O)C1N(/N=C/c2ccccc2O)C(=S)SC1(C)C` (configuration not stated) the figure was -2.9%; with `CN(C)c1ccc(/C=N/Nc2cc(N3CCOCC3)nc(N3CCOCC3)n2)cc1`, 98.8% (active); with `CN(C)c1ccc(-n2cccc2/C=C2/SC(=Nc3ccc(F)cc3)NC2=O)cc1`, -13.8%.
`CC(C)COc1ccc(C(=O)NNC(=O)CCC(=O)c2cccs2)cc1`: the inhibition was -17.3%.
With `CC(C)Nc1nnc(SCC(=O)/C=C2\N(C)c3ccccc3C2(C)C)s1` the figure was -3.17%; with `CCOc1ccc(NS(=O)(=O)c2ccc(Cl)c(C(=O)N(C)Cc3cccnc3)c2)cc1`, -9.87%; with `CC1CCN(C(=O)/C(=C\c2ccccc2)NC(=O)c2ccccc2)CC1`, 8.11%.
With `CCCCCOc1ccc(CSC2=NCCN2)cc1[N+](=O)[O-]`, the inhibition was 98.8% (active).
With `COc1ccc(C2=NN(c3ccccc3)C(c3cccs3)C2)cc1` (configuration not stated) the figure was -4.89%.
With `O=C(COC(=O)c1cccnc1Cl)NC(=O)NC1CCCCC1` the figure was -0.213%; with `COc1ccc(C(=O)NC(=S)NNC(=O)CCc2ccccc2)cc1`, 24.8%; with `COc1cccc(C(=O)OCC(=O)c2[nH]c(C)c(C(C)=O)c2C)c1`, -3.4%.
The result for `Cc1ccc(Cn2ccc(NC(=O)C3C4CCC(C4)C3C(=O)O)n2)cc1` (configuration not stated) reads 1.86%.
In the case of `COc1ccc(C(=O)NC(=S)Nc2ccc(N3CCCC3)cc2)cc1OC`, the inhibition is 2.05%.
With `Cc1[nH]n(C(N)=S)c(=O)c1N=Nc1ccc(Cl)cc1Cl` the figure was 96.2% (active).
In the case of `CC(=O)Nc1ccc(NC(=O)CCN2C(=O)C3CC=CCC3C2=O)cc1` (configuration not stated), the inhibition was -1.74%.
With `CC(C(=O)NC1CCS(=O)(=O)C1)N1C(=O)/C(=C/c2ccc(Cl)cc2)SC1=S` (configuration not stated) the figure was 98.5% (active); with `CCC(=O)Nc1ccc(C(=O)CSc2nnc(CNc3ccc(Cl)cc3)o2)cc1OC`, 0.831%; with `CC1CCCC(NC(=O)c2cccc(N3CCCC3=O)c2)C1C` (configuration not stated), 0.109%.
With `Cn1c(SCC(=O)Nc2nccs2)nnc1-c1cccnc1` the figure was 2.9%; with `COc1ccc2sc(N(CCCN(C)C)C(=O)c3ccc(S(=O)(=O)N(C)C4CCCCC4)cc3)nc2c1`, -5.65%; with `Cc1ccn2c(=O)nc(SCC(=O)NCc3ccc4c(c3)OCO4)nc2c1`, -1.9%.
With `O=C(CSc1nnc(-c2cccnc2)n1Cc1ccco1)c1ccc(Cl)c(Cl)c1` the figure was 98.2% (active).
Regarding `COc1ccc(C(CNC(=O)c2cccc(NS(=O)(=O)c3ccc(C)c(F)c3)c2)N2CCCC2)cc1` (configuration not stated), the inhibition is -7.21%.
With `COc1cccc(N2CCN(C(=O)C3CCCN(S(=O)(=O)c4cnc[nH]4)C3)CC2)c1` (configuration not stated) the figure was 98.9% (active); with `CN(C(=O)CSc1cccc[n+]1[O-])C1CCCCC1`, -8.28%; with `CCCCC(CC)CNC(=O)CCCCn1c(=O)[nH]c2ccsc2c1=O` (configuration not stated), -6.66%.
The result for `O=C(CN1C(=O)c2ccc([N+](=O)[O-])cc2C1=O)Nc1nnc(C2CC2)s1` reads -1.72%; that for `CC(=O)Nc1ccc(C(=O)Nc2cccc(S(=O)(=O)NC3=NCCC3)c2)cc1`, -4.84%; that for `CC1CCCCC1NC(=O)COc1ccc(C#N)cc1` (configuration not stated), 0.208%.
For the compound `Cc1csc(NC(=O)CSc2nc(=O)n(CCCN(C)C)c3c2CCC3)n1`, the inhibition was -272%.
On to `COCCNC(=O)c1ccc(-n2c(SCc3cccnc3)nc3ccccc3c2=O)cc1`, for which the inhibition was -2.07%.
With `O=S1(=O)CC/C(=N\Nc2ccc(F)cc2)c2ccsc21` the figure was 98.3% (active).
